Among all 5,500 compounds or so, about 2,000 (36%) were called active. Inconclusive results (about 18%) are left out. No stated cut-off is given here; in the data, active means normalized growth mostly below about 0.91 (no sharp cut-off); inconclusive means no clear call, values can overlap the other calls; inactive means mostly above about 0.92. The list shows a part of the results.
Assay: chemical genetic growth profiling, strain panel (AID 1159580);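 further: tested at 20 µM; growth read once vehicle control cultures reached saturation at 30 °C; 1 = growth at the plate median or of vehicle wells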
Conditions: growth OD

Measured: normalized growth

CCCCOc1cc(C(=O)NCCN(CC)CC)c2ccccc2n1
inactive: S. cerevisiae deletion strains, locus YJR075W, strain HOC1, stronger effect = lower value 0.999 | S. cerevisiae deletion strains, locus YKL009W, strain mrt4, stronger effect = lower value 1 | S. cerevisiae deletion strains, locus YKL068W, stronger effect = lower value 0.994 | S. cerevisiae deletion strains, locus YKL085W, strain MDH1 (second series), stronger effect = lower value 0.989 | S. cerevisiae deletion strains, locus YKL085W, strain MDH1, stronger effect = lower value 0.989 | S. cerevisiae deletion strains, locus YKL160W, strain elf1, stronger effect = lower value 0.964 | S. cerevisiae deletion strains, locus YKR001C, strain vps1, stronger effect = lower value 1.01 | S. cerevisiae deletion strains, locus YKR026C, strain gcn3, stronger effect = lower value 0.962 | S. cerevisiae deletion strains, locus YKR091W, strain srl3, stronger effect = lower value 0.973 | S. cerevisiae deletion strains, locus YLL001W, strain dnm1, stronger effect = lower value 0.939 | S. cerevisiae deletion strains, locus YLL026W, stronger effect = lower value 0.981 | S. cerevisiae deletion strains, locus YLL041C, strain sdh2, stronger effect = lower value 0.956 | S. cerevisiae deletion strains, locus YLR027C, strain aat2, stronger effect = lower value 0.97 | S. cerevisiae deletion strains, locus YLR039C, strain RIC1, stronger effect = lower value 1.13 | S. cerevisiae deletion strains, locus YLR058C, strain SHM2, stronger effect = lower value 1.01 | S. cerevisiae deletion strains, locus YLR102C, strain apc9, stronger effect = lower value 0.99 | S. cerevisiae deletion strains, locus YLR113W, strain HOG1, stronger effect = lower value 1.02 | S. cerevisiae deletion strains, locus YLR221C, strain rsa3, stronger effect = lower value 1.02 | S. cerevisiae deletion strains, locus YLR258W, strain gsy2, stronger effect = lower value 1 | S. cerevisiae deletion strains, locus YLR262C, strain YPT6 (second series), stronger effect = lower value 0.956 | S. cerevisiae deletion strains, locus YLR262C, strain YPT6, stronger effect = lower value 1.14 | S. cerevisiae deletion strains, locus YLR268W, strain sec22, stronger effect = lower value 1 | S. cerevisiae deletion strains, locus YLR320W, strain mms22, stronger effect = lower value 1.02 | S. cerevisiae deletion strains, locus YLR330W, strain CHS5, stronger effect = lower value 1.01 | S. cerevisiae deletion strains, locus YLR342W, strain FKS1 (second series), stronger effect = lower value 1.02 | S. cerevisiae deletion strains, locus YLR342W, strain FKS1, stronger effect = lower value 0.957 | S. cerevisiae deletion strains, locus YLR357W, strain rsc2, stronger effect = lower value 0.94 | S. cerevisiae deletion strains, locus YLR370C, strain arc18, stronger effect = lower value 0.971 | S. cerevisiae deletion strains, locus YLR371W, strain rom2, stronger effect = lower value 0.99 | S. cerevisiae deletion strains, locus YLR384C, strain iki3, stronger effect = lower value 0.959 | S. cerevisiae deletion strains, locus YLR418C, strain cdc73, stronger effect = lower value 0.984 | S. cerevisiae deletion strains, locus YML016C, strain PPZ1, stronger effect = lower value 1.01 | S. cerevisiae deletion strains, locus YML032C, strain rad52, stronger effect = lower value 0.989 | S. cerevisiae deletion strains, locus YML120C, strain ndi1, stronger effect = lower value 0.969 | S. cerevisiae deletion strains, locus YML124C, strain tub3, stronger effect = lower value 0.994 | S. cerevisiae deletion strains, locus YMR058W, strain fet3, stronger effect = lower value 0.968 | S. cerevisiae deletion strains, locus YMR078C, strain ctf18, stronger effect = lower value 0.991 | S. cerevisiae deletion strains, locus YMR125W, strain sto1, stronger effect = lower value 0.931 | S. cerevisiae deletion strains, locus YMR129W, stronger effect = lower value 0.982 | S. cerevisiae deletion strains, locus YMR205C, strain PFK2, stronger effect = lower value 0.972 | S. cerevisiae deletion strains, locus YMR223W, strain ubp8, stronger effect = lower value 0.987 | S. cerevisiae deletion strains, locus YMR231W, strain pep5, stronger effect = lower value 0.96 | S. cerevisiae deletion strains, locus YMR263W, strain SAP30, stronger effect = lower value 1 | S. cerevisiae deletion strains, locus YMR307W, strain GAS1, stronger effect = lower value 1.1 | S. cerevisiae deletion strains, locus YNL067W, strain RPL9B, stronger effect = lower value 0.995 | S. cerevisiae deletion strains, locus YNL071W, strain lat1, stronger effect = lower value 0.985 | S. cerevisiae deletion strains, locus YNL128W, strain TEP1, stronger effect = lower value 1 | S. cerevisiae deletion strains, locus YNL153C, strain GIM3, stronger effect = lower value 0.994 | S. cerevisiae deletion strains, locus YNL183C, strain NPR1, stronger effect = lower value 0.975 | S. cerevisiae deletion strains, locus YNL209W, strain ssb2, stronger effect = lower value 0.985 | S. cerevisiae deletion strains, locus YNL233W, strain BNI4, stronger effect = lower value 0.997 | S. cerevisiae deletion strains, locus YNL248C, strain rpa49, stronger effect = lower value 0.979 | S. cerevisiae deletion strains, locus YNL250W, strain rad50, stronger effect = lower value 0.996 | S. cerevisiae deletion strains, locus YNL271C, strain bni1, stronger effect = lower value 0.991 | S. cerevisiae deletion strains, locus YNL298W, strain CLA4, stronger effect = lower value 0.998 | S. cerevisiae deletion strains, locus YNL307C, strain MCK1, stronger effect = lower value 0.984 | S. cerevisiae deletion strains, locus YNL322C, strain KRE1 (second series), stronger effect = lower value 0.951 | S. cerevisiae deletion strains, locus YNL322C, strain KRE1, stronger effect = lower value 1 | S. cerevisiae deletion strains, locus YNR049C, strain mso1, stronger effect = lower value 0.967 | S. cerevisiae deletion strains, locus YNR052C, strain pop2, stronger effect = lower value 0.985 | S. cerevisiae deletion strains, locus YOL012C, strain htz1 0.896 | S. cerevisiae deletion strains, locus YOL147C, strain pex11, stronger effect = lower value 0.998 | S. cerevisiae deletion strains, locus YOR001W, strain rrp6, stronger effect = lower value 0.935 | S. cerevisiae deletion strains, locus YOR061W, strain CKA2, stronger effect = lower value 1.01 | S. cerevisiae deletion strains, locus YOR069W, strain VPS5, stronger effect = lower value 1 | S. cerevisiae deletion strains, locus YOR070C, strain gyp1, stronger effect = lower value 0.991 | S. cerevisiae deletion strains, locus YOR080W, strain dia2, stronger effect = lower value 0.962 | S. cerevisiae deletion strains, locus YOR083W, strain WHI5, stronger effect = lower value 0.967 | S. cerevisiae deletion strains, locus YOR106W, strain vam3, stronger effect = lower value 0.966 | S. cerevisiae deletion strains, locus YOR136W, strain idh2, stronger effect = lower value 0.998 | S. cerevisiae deletion strains, locus YOR144C, strain elg1, stronger effect = lower value 0.992 | S. cerevisiae deletion strains, locus YOR184W, strain ser1, stronger effect = lower value 0.995 | S. cerevisiae deletion strains, locus YOR231W, strain MKK1, stronger effect = lower value 1.03 | S. cerevisiae deletion strains, locus YOR265W, strain rbl2, stronger effect = lower value 0.976 | S. cerevisiae deletion strains, locus YOR270C, strain vph1, stronger effect = lower value 0.933 | S. cerevisiae deletion strains, locus YOR290C, strain snf2, stronger effect = lower value 0.977 | S. cerevisiae deletion strains, locus YOR316C, strain cot1, stronger effect = lower value 0.996 | S. cerevisiae deletion strains, locus YPL051W, strain arl3, stronger effect = lower value 0.989 | S. cerevisiae deletion strains, locus YPL055C, strain LGE1, stronger effect = lower value 1.02 | S. cerevisiae deletion strains, locus YPL078C, strain atp4, stronger effect = lower value 0.936 | S. cerevisiae deletion strains, locus YPL106C, strain sse1, stronger effect = lower value 0.921 | S. cerevisiae deletion strains, locus YPL240C, strain hsp82, stronger effect = lower value 0.962 | S. cerevisiae deletion strains, locus YPL256C, strain CLN2, stronger effect = lower value 1.01 | S. cerevisiae deletion strains, locus YPR119W, strain clb2, stronger effect = lower value 0.994 | S. cerevisiae deletion strains, locus YPR141C, strain kar3, stronger effect = lower value 1 | S. cerevisiae deletion strains, locus YPR163C, strain tif3, stronger effect = lower value 1 | S. cerevisiae deletion strains, locus YPR167C, strain met16, stronger effect = lower value 0.986 | S. cerevisiae deletion strains, strain wtn01, stronger effect = lower value 1.02 | S. cerevisiae strains, strain wild type, stronger effect = lower value 1
